Reference: PubChem BioAssay AID1159580 (chemical genetic matrix, 2015)
Several values for one entry are separate records, joined by “and”; a condition that tells them apart may be missing. Equal entries are not always repeated. The campaign covered roughly 5,500 compounds. About 2,000 (36%) were called active. Inconclusive results (about 18%) are left out. Cut-off read from the data, not from the text of the source: active = normalized growth mostly below about 0.91 (no sharp cut-off); inconclusive = no clear call, values can overlap the other calls; inactive = mostly above about 0.92. Some of the results follow.

Assay: chemical genetic growth profiling, strain panel (AID 1159580);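 note: tested at 20 µM; growth read once vehicle control cultures reached saturation at 30 °C; 1 = growth at the plate median or of vehicle wells; lower values mean less growth of the strain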
Conditions: S. cerevisiae deletion strains, growth OD

Measured: normalized growth

Cc1ccccc1OCC(O)CO (centres undefined)
inactive: locus YAL013W, strain DEP1, hits give low values 1.02 | locus YAL021C, strain ccr4, hits give low values 0.971 | locus YAL026C, strain drs2, hits give low values 0.974 | locus YAL030W, strain snc1, hits give low values 0.967 | locus YBL061C, strain skt5, hits give low values 0.962 | locus YBR009C, strain hhf1, hits give low values 0.985 | locus YBR021W, strain FUR4, hits give low values 1.03 | locus YBR023C, strain chs3, hits give low values 0.964 | locus YBR171W, strain sec66, hits give low values 0.973 | locus YBR229C, strain ROT2, hits give low values 1.02 | locus YBR231C, strain swc5, hits give low values 0.98 | locus YBR279W, strain paf1, hits give low values 0.974 | locus YCL011C, strain gbp2, hits give low values 0.971 | locus YCL016C, strain dcc1, hits give low values 0.967 | locus YCL029C, strain bik1, hits give low values 0.998 | locus YCL061C, strain MRC1, hits give low values 0.993 | locus YCL069W, strain vba3, hits give low values 0.981 | locus YCR088W, strain abp1, hits give low values 0.969 | locus YDL005C, strain med2, hits give low values 0.976 | locus YDL035C, strain GPR1, hits give low values 1.03 | locus YDL040C, strain nat1, hits give low values 0.967 | locus YDL074C, strain BRE1, hits give low values 1.05 | locus YDL101C, strain DUN1, hits give low values 1.03 | locus YDL134C, strain PPH21, hits give low values 1.04 | locus YDL185W, strain tfp1, hits give low values 0.99 | locus YDL192W, strain arf1, hits give low values 0.991 | locus YDR001C, strain nth1, hits give low values 0.983 | locus YDR069C, strain doa4, hits give low values 0.966 | locus YDR101C, strain arx1, hits give low values 1 | locus YDR137W, strain rgp1, hits give low values 0.997 | locus YDR159W, strain sac3, hits give low values 0.977 | locus YDR162C, strain NBP2, hits give low values 1.02 | locus YDR195W, strain ref2 0.957 | locus YDR297W, strain sur2, hits give low values 0.978 | locus YDR318W, strain mcm21, hits give low values 1.01 | locus YDR334W, strain swr1, hits give low values 0.964 | locus YDR335W, strain msn5, hits give low values 0.988 | locus YDR388W, hits give low values 0.987 | locus YDR392W, strain spt3, hits give low values 0.981 | locus YDR502C, strain sam2, hits give low values 0.99 | locus YEL003W, strain gim4, hits give low values 0.97 | locus YEL037C, strain rad23, hits give low values 0.969 | locus YEL061C, strain CIN8 (second series), hits give low values 0.968 | locus YEL061C, strain CIN8, hits give low values 1.01 | locus YER015W, strain faa2, hits give low values 0.976 | locus YER016W, strain bim1, hits give low values 0.988 | locus YER110C, hits give low values 0.99 | locus YER111C, strain swi4, hits give low values 0.97 | locus YER155C, strain BEM2 (second series), hits give low values 0.969 | locus YER155C, strain BEM2, hits give low values 1.01 | locus YER167W, strain BCK2, hits give low values 1.01 | locus YFR010W, strain ubp6, hits give low values 0.972 | locus YGL078C, strain dbp3, hits give low values 1 | locus YGL086W, strain mad1, hits give low values 1.01 | locus YGL167C, strain pmr1, hits give low values 0.969 | locus YGL173C, strain kem1, hits give low values 0.969 | locus YGL227W, strain vid30, hits give low values 0.976 | locus YGL240W, strain doc1, hits give low values 0.971 | locus YGL248W, strain PDE1, hits give low values 1.03 | locus YGL253W, strain hxk2, hits give low values 0.971 | locus YGR135W, strain pre9, hits give low values 0.99 | locus YGR229C, strain SMI1, hits give low values 1.03 | locus YGR252W, strain gcn5, hits give low values 0.989 | locus YHR013C, strain ard1, hits give low values 0.965 | locus YHR027C, strain rpn1, hits give low values 0.969 | locus YHR030C, strain SLT2, hits give low values 1.01 and 0.978 | locus YHR079C, strain IRE1 (second series), hits give low values 0.992 | locus YHR079C, strain IRE1, hits give low values 0.973 | locus YHR094C, strain hxt1, hits give low values 0.986 | locus YHR129C, strain ARP1, hits give low values 1.02 | locus YHR142W, strain chs7, hits give low values 0.964 | locus YHR200W, strain rpn10, hits give low values 1 | locus YIL066C, strain RNR3, hits give low values 1.04 | locus YIL073C, strain SPO22, hits give low values 1.08 | locus YIL125W, strain kgd1, hits give low values 0.99 | locus YIR030C, strain dcg1, hits give low values 0.989 | locus YJL092W, strain hpr5, hits give low values 0.99 | locus YJL095W, strain BCK1 (second series), hits give low values 0.977 | locus YJL095W, strain BCK1, hits give low values 1.05 and 0.98 | locus YJL115W, strain asf1, hits give low values 0.977 | locus YJL129C, strain trk1, hits give low values 0.971 | locus YJL134W, strain LCB3, hits give low values 1.01 | locus YJL154C, strain vps35, hits give low values 0.973 | locus YJL164C, strain tpk1, hits give low values 0.969 | locus YJL166W, strain qcr8, hits give low values 0.978 | locus YJL168C, strain set2, hits give low values 0.991 | locus YJL187C, strain SWE1 (second series), hits give low values 1.03 | locus YJL187C, strain SWE1, hits give low values 0.979 | locus YJR043C, strain POL32, hits give low values 1.02
